PubChem BioAssay (NCATS)
Results filed as inconclusive are left out. Entries that show only a call come without a potency. Values without a mark were called inactive. The source made the active and inactive calls. The call rests on the fitted dose curve; in most records, active means well fitted activation curve with a large enough effect; inconclusive means small, poorly fitted or top-dose-only effect; inactive means no such curve, though single readings can be large or run the other way.

Each molecule was assayed against Rap guanine nucleotide exchange factor 3 (Homo sapiens) (UniProt O95398) (assay: Confirmatory qHTS for agonist of cAMP-regulated guanine nucleotide exchange factor 3 (EPAC1) (AID 1645881; further: nearly all actives have a fitted effect of over 75% in size;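 on activation: EPAC1 catalysed release of BODIPY-GDP from Rap1B seen as fluorescence loss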)). Details: EPAC1 Rap1B BODIPY-GDP exchange fluorescence; series mostly up to 154 µM.
Potency means the concentration at half of the fitted maximal effect.

Rap guanine nucleotide exchange factor 3 (Homo sapiens), sequence (O95398 whole entry, looked up): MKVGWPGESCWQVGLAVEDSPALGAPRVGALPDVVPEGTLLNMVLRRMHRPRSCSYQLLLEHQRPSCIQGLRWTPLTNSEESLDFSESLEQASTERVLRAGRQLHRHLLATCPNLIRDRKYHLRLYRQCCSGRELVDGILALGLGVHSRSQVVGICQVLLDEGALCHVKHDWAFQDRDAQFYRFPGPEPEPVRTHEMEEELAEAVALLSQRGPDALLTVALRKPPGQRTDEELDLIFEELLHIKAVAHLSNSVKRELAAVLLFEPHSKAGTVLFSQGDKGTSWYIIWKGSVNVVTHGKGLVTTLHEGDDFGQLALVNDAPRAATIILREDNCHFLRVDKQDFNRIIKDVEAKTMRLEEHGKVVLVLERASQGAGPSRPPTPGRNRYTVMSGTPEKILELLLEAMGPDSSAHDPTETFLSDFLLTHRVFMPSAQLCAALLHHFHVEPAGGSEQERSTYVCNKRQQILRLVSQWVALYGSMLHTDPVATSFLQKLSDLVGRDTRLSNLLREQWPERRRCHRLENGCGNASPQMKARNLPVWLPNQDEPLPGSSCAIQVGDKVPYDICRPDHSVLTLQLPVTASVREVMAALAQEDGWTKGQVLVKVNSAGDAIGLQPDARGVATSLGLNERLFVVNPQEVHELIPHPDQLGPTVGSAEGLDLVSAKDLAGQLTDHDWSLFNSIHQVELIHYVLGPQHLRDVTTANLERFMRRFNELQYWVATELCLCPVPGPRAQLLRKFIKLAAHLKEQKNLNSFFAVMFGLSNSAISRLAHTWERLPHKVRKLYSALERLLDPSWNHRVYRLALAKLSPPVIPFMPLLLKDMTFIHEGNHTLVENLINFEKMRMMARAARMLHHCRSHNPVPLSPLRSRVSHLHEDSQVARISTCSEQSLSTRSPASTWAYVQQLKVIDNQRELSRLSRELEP

SMILES	Potency
CCN1CC=C2C(C#N)=C(N)C(C#N)(C#N)C(CCc3ccccc3)C2C1 (stereo not given)	50.1 µM (active)
CCCCC[C@H](C)N1C[C@@H](COCc2ccccc2)Oc2cc(N3CC[C@H](N(C)C)C3)ccc2S1(=O)=O	inactive
COc1ccccc1-c1nc2ccccc2n(CC(C)C)c1=O	inactive
C[C@H](CCC(=O)O)[C@H]1CC[C@H]2[C@@H]3CC[C@@H]4C[C@H](O)CC[C@]4(C)[C@H]3CC[C@]12C	inactive
CCCCN(C=O)c1c(CC)nc2c(OCc3ccc(C(F)(F)F)cc3)cccn12	inactive
CC1=C(C(=O)OCc2ccccc2)C(c2ccc(C(C)(C)C)cc2)NC(=O)N1CCCCCC(=O)O (stereo not given)	inactive
CCCCOc1ccc(C(=O)N/N=C/c2cn[nH]c2-c2ccc(OC)c(OC)c2)cc1	inactive
CN(CC(=O)Nc1ccccc1Cl)C(=O)c1ccc(-c2cccc(C(F)(F)F)c2)o1	inactive
CCOC(=O)c1c(C)[nH]c(C)c1C(=O)COC(=O)c1cc(OC)cc(OC)c1	inactive
Cc1ccc(S(=O)(=O)c2nc(-c3ccco3)oc2SC(C)C)cc1	inactive
CCC(CO)Oc1cc(NCc2ccc(C(C)(C)C)cc2)c2ncn(C(C)C)c2c1 (stereo not given)	inactive
COc1ccc(CCC(=O)N(C)CC(=O)Nc2ccc(Cl)c(C(F)(F)F)c2)cc1	inactive
Cc1cc(C)c2nc(C(F)(F)F)nc(N3CC(C)OC(C)C3)c2c1 (stereo not given)	inactive
Cc1ccc(S(=O)(=O)N2CCOCC2)cc1NC(=O)COC(=O)CCOc1ccc(C(C)(C)C)cc1	inactive
CCCOP(=O)(OCCC)C(Nc1cccc(C(F)(F)F)c1)c1ccc(C)cc1 (stereo not given)	inactive
CCCN(CC(=O)Nc1ccccc1C)C(=O)c1oc2ccc(OCC)cc2c1C	inactive
COc1cc(C(=O)N(C)CCOc2ccccc2)ccc1OCC(=O)Nc1cccc(C(F)(F)F)c1	inactive
CCOC(=O)C1=C(C)NC(C)=C(C(=O)OCC)C1C(=O)OCC(=O)NCc1ccc(F)cc1	inactive
C=CCN(C(=O)Cn1ncc2c1-c1cc(C)ccc1OC2)c1ccccc1	inactive
CCCCC[C@H](C)N1C[C@H](COCc2ccccc2)Oc2cc(N3CCC[C@H]3C(N)=O)ccc2S1(=O)=O	inactive

SMILES	Potency
Cc1ccc(C)c(-c2csc(N)c2C(=O)OC(C)C)c1	inactive
CN1C(=O)/C(=C2/C=Cc3ccccc3N2CCCS(=O)(=O)O)SC1=S	inactive
COc1ccc(-c2nn(-c3ccccc3)cc2/C=C2/SC(=S)N(CCCC(=O)O)C2=O)c(C)c1	inactive
CCCCC[C@@H](C)N1C[C@H](COCc2ccccc2)Oc2cc(N3CC[C@H](N(C)C)C3)ccc2S1(=O)=O	inactive
CC(Nc1ccc(Cl)cc1)c1cc(Cl)ccc1O (stereo not given)	inactive
COc1ccccc1NS(=O)(=O)c1ccc2ccccc2c1	inactive
COc1ccc(C(=O)c2ccccc2Cl)cc1OC	inactive
CCOc1ccc(C(=O)CCN2CCCCCC2)cc1	inactive
CC(C)CCNC(=O)C(CC(C)C)N(Cc1ccc2c(c1)OCO2)C(=O)c1snc(C(N)=O)c1N (stereo not given)	inactive
Cc1ccc(O)c(CNc2ccc(S(=O)(=O)Nc3nccs3)cc2)c1	inactive
CN(N=Nc1ccc([N+](=O)[O-])cc1)c1ccccc1	112 µM (active)
Nc1ccc2nc3c(=O)[nH]c(=S)[nH]c3nc2c1	79.4 µM (active)
Cc1ccccc1-c1ccc(CN2C(C(C)C)C(=O)N(Cc3cn(CCC4OCCO4)nn3)CCS2(=O)=O)cc1 (stereo not given)	inactive
CC1COc2ccccc2N1S(=O)(=O)c1ccc(Cl)cc1 (stereo not given)	inactive
O=C(CSc1nnc(SCc2ccc(Cl)cc2)s1)N/N=C/c1ccc(C(=O)O)cc1	inactive
CCOC(=O)C(C)Sc1ncc(OC)c(Sc2ccc(Cl)cc2)n1 (stereo not given)	inactive
COc1cc(/C=C/[N+](=O)[O-])ccc1OCc1cccc(C(=O)O)c1	inactive
O=C(O)C1Nc2c(Cl)cc(Cl)c(Cl)c2C2C=CCC12 (stereo not given)	inactive
O=C(NC1CCCCC1)C(c1ccc(C(F)(F)F)cc1)n1c(=O)c(-c2ccco2)nc2ccccc21 (stereo not given)	inactive
O=S(=O)(c1cc(C(F)(F)F)ccc1Cl)N1CCN(c2ncnc3ccccc23)CC1	inactive

What follows are molecules tested against Rap guanine nucleotide exchange factor 4 (Homo sapiens) (UniProt Q8WZA2) (assay: Confirmatory qHTS for agonist of cAMP-regulated guanine nucleotide exchange factor 4 (EPAC2) (AID 1645884;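 further: nucleotide exchange releases bodipy-GDP from Rap1 and this lowers its fluorescence; nearly all actives have a fitted effect of over 65% in size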)). Details: EPAC2 GEF activity, Rap1B-BODIPY-GDP fluorescence; series mostly up to 154 µM.
Rap guanine nucleotide exchange factor 4 (Homo sapiens), sequence (Q8WZA2 whole entry, looked up): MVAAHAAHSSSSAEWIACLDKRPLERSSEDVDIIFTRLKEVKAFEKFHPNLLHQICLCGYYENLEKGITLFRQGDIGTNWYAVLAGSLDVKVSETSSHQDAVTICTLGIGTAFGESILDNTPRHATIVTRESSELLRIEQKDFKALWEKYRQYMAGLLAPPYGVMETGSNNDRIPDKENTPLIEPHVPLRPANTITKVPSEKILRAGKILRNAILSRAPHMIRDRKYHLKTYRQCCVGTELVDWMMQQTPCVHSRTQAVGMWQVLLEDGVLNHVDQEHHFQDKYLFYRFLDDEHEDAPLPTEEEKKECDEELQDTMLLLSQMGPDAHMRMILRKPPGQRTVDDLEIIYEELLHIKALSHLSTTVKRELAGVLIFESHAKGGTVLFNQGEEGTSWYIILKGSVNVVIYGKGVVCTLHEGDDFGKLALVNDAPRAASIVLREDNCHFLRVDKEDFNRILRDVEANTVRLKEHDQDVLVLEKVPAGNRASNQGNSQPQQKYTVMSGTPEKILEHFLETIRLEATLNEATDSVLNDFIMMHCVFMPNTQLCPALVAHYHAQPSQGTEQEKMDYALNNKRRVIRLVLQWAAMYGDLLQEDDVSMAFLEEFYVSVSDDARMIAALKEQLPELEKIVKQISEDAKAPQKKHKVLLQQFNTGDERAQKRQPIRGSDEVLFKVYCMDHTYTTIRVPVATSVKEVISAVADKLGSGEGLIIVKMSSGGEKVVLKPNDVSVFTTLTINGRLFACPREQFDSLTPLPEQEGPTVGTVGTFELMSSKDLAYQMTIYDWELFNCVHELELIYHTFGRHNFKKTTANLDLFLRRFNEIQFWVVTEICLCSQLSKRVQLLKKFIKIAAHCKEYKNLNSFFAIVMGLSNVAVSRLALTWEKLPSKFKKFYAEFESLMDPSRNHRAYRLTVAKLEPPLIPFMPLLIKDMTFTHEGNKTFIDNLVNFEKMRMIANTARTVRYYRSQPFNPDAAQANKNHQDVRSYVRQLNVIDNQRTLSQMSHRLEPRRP

SMILES	Potency	activation
CCN1CC=C2C(C#N)=C(N)C(C#N)(C#N)C(CCc3ccccc3)C2C1 (stereo not given)	50.1 µM (active)	–
CCCCC[C@H](C)N1C[C@@H](COCc2ccccc2)Oc2cc(N3CC[C@H](N(C)C)C3)ccc2S1(=O)=O	inactive	–
COc1ccccc1-c1nc2ccccc2n(CC(C)C)c1=O	inactive	–
C[C@H](CCC(=O)O)[C@H]1CC[C@H]2[C@@H]3CC[C@@H]4C[C@H](O)CC[C@]4(C)[C@H]3CC[C@]12C	inactive	–
CCCCN(C=O)c1c(CC)nc2c(OCc3ccc(C(F)(F)F)cc3)cccn12	inactive	–
CC1=C(C(=O)OCc2ccccc2)C(c2ccc(C(C)(C)C)cc2)NC(=O)N1CCCCCC(=O)O (stereo not given)	inactive	–
CCCCOc1ccc(C(=O)N/N=C/c2cn[nH]c2-c2ccc(OC)c(OC)c2)cc1	inactive	–
CN(CC(=O)Nc1ccccc1Cl)C(=O)c1ccc(-c2cccc(C(F)(F)F)c2)o1	inactive	–
CCOC(=O)c1c(C)[nH]c(C)c1C(=O)COC(=O)c1cc(OC)cc(OC)c1	inactive	–
Cc1ccc(S(=O)(=O)c2nc(-c3ccco3)oc2SC(C)C)cc1	–	4.44% [at 17.1 µM, percent relative to cAMP agonist control]
CCC(CO)Oc1cc(NCc2ccc(C(C)(C)C)cc2)c2ncn(C(C)C)c2c1 (stereo not given)	inactive	–
COc1ccc(CCC(=O)N(C)CC(=O)Nc2ccc(Cl)c(C(F)(F)F)c2)cc1	inactive	–
Cc1cc(C)c2nc(C(F)(F)F)nc(N3CC(C)OC(C)C3)c2c1 (stereo not given)	inactive	–
Cc1ccc(S(=O)(=O)N2CCOCC2)cc1NC(=O)COC(=O)CCOc1ccc(C(C)(C)C)cc1	inactive	–
CCCOP(=O)(OCCC)C(Nc1cccc(C(F)(F)F)c1)c1ccc(C)cc1 (stereo not given)	inactive	–
CCCN(CC(=O)Nc1ccccc1C)C(=O)c1oc2ccc(OCC)cc2c1C	inactive	–
COc1cc(C(=O)N(C)CCOc2ccccc2)ccc1OCC(=O)Nc1cccc(C(F)(F)F)c1	inactive	–
CCOC(=O)C1=C(C)NC(C)=C(C(=O)OCC)C1C(=O)OCC(=O)NCc1ccc(F)cc1	inactive	–
C=CCN(C(=O)Cn1ncc2c1-c1cc(C)ccc1OC2)c1ccccc1	inactive	–
CCCCC[C@H](C)N1C[C@H](COCc2ccccc2)Oc2cc(N3CCC[C@H]3C(N)=O)ccc2S1(=O)=O	inactive	–

SMILES	Potency	activation
Cc1ccc(C)c(-c2csc(N)c2C(=O)OC(C)C)c1	–	7.03% [at 17.1 µM, percent relative to cAMP agonist control]
CN1C(=O)/C(=C2/C=Cc3ccccc3N2CCCS(=O)(=O)O)SC1=S	inactive	–
COc1ccc(-c2nn(-c3ccccc3)cc2/C=C2/SC(=S)N(CCCC(=O)O)C2=O)c(C)c1	inactive	–
CCCCC[C@@H](C)N1C[C@H](COCc2ccccc2)Oc2cc(N3CC[C@H](N(C)C)C3)ccc2S1(=O)=O	inactive	–
CC(Nc1ccc(Cl)cc1)c1cc(Cl)ccc1O (stereo not given)	inactive	–
COc1ccccc1NS(=O)(=O)c1ccc2ccccc2c1	–	0% [at 17.1 µM, percent relative to cAMP agonist control]
COc1ccc(C(=O)c2ccccc2Cl)cc1OC	inactive	–
CCOc1ccc(C(=O)CCN2CCCCCC2)cc1	inactive	–
CC(C)CCNC(=O)C(CC(C)C)N(Cc1ccc2c(c1)OCO2)C(=O)c1snc(C(N)=O)c1N (stereo not given)	inactive	–
Cc1ccc(O)c(CNc2ccc(S(=O)(=O)Nc3nccs3)cc2)c1	–	-10.4% [at 17.1 µM, percent relative to cAMP agonist control]
CN(N=Nc1ccc([N+](=O)[O-])cc1)c1ccccc1	100 µM (active)	–
Nc1ccc2nc3c(=O)[nH]c(=S)[nH]c3nc2c1	100 µM (active)	–
Cc1ccccc1-c1ccc(CN2C(C(C)C)C(=O)N(Cc3cn(CCC4OCCO4)nn3)CCS2(=O)=O)cc1 (stereo not given)	inactive	–
CC1COc2ccccc2N1S(=O)(=O)c1ccc(Cl)cc1 (stereo not given)	inactive	–
O=C(CSc1nnc(SCc2ccc(Cl)cc2)s1)N/N=C/c1ccc(C(=O)O)cc1	inactive	–
CCOC(=O)C(C)Sc1ncc(OC)c(Sc2ccc(Cl)cc2)n1 (stereo not given)	inactive	–
COc1cc(/C=C/[N+](=O)[O-])ccc1OCc1cccc(C(=O)O)c1	inactive	–
O=C(O)C1Nc2c(Cl)cc(Cl)c(Cl)c2C2C=CCC12 (stereo not given)	inactive	–
O=C(NC1CCCCC1)C(c1ccc(C(F)(F)F)cc1)n1c(=O)c(-c2ccco2)nc2ccccc21 (stereo not given)	inactive	–
O=S(=O)(c1cc(C(F)(F)F)ccc1Cl)N1CCN(c2ncnc3ccccc23)CC1	inactive	–
